For the assay, the system named is Cytotoxicity. The assay can be described thus: STAT3 inhibitors, late-stage profile, late-stage follow-up, cell-based, STAT1 panel, qPCR, cytotoxicity (AID 2078). The following applies: cell reporter assay; series mostly up to 55.7 µM.

Structures are written as SMILES. Activity calls are given as the source filed them. The rule behind the calls is not given here.

In the case of `c1ccc(CC2CCN(c3ncnc4sccc34)CC2)cc1`, the compound was called inactive.

(Values after PubChem BioAssay AID2078 (The Scripps Research Institute Molecular Screening Center, 2009).)
